Shown are actives, neighbours in structure and some others; about 1.1% of the full set was active somewhere.
FBPA Giardia inh: inhibitors of Giardia lamblia fructose-1,6-bisphosphate aldolase; 0.71% of 290,000 active; purified Giardia FBPA; AID 2451; Potency, µM (highest dose often 59.6 µM), for inactives: at the highest dose activity, negative = inhibition, most hits filed as inhibitors; note: nearly all actives have a fitted effect of over 55% in size
Target sequence (A8B2U2 whole entry, looked up): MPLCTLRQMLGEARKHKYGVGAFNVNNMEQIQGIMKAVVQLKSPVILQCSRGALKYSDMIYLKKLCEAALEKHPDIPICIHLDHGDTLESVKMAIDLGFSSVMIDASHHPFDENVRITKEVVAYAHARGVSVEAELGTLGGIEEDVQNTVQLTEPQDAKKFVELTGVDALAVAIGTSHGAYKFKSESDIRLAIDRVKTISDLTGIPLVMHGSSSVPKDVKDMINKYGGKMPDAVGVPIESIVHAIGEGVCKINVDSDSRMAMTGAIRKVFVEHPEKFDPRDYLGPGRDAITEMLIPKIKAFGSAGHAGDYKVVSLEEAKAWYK
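40 nM FBPA preincubated 10 min at RT with compound (up to 57.5 uM final), then substrate plus GAPDH/TPI/NAD/arsenate coupling and diaphorase/resazurin added. Fluorescence read after 20 min at RT, 525/598 nm.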
AmpC detergent: blocks E. coli AmpC beta-lactamase in detergent assay; P00811; AmpC hydrolysis of nitrocefin, absorbance 480 nm, 0.01% Triton; Potency, µM (highest dose often 114 µM), inactives show top-dose activity change, negative = inhibition, usual class: inhibitors; 0.041% of 370,000 active; AID 485294;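 note: 0% = no-compound wells and -100% = no-enzyme wells; nearly all actives have a fitted effect of over 25% in size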
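AmpC (5.3 nM in the dispensed reagent) in 20 mM phosphate pH 7.0 with 0.01% (detergent screen) or 0.0001% Triton X-100 was preincubated with compounds for 15 min at room temperature. Nitrocefin was then added from an 800 uM solution, and hydrolysis was followed at 480 nm.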
AMA1 RON2 block: inhibitors of Plasmodium falciparum AMA1-RON2 interaction; AlphaScreen AMA1-biotinylated RON2 peptide binding; Potency, µM (doses to about 58.2 µM), without a hit: at the top dose activity change, negative = inhibition, hits mostly inhibitors; 0.2% of 360,000 active;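 note: 0% = vehicle wells and -100% = peptide control; nearly all actives have a fitted effect of over 45% in size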
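AMA1 (3D7) with his tag at 25 nM final met compounds first, then biotinylated RON2 peptide at 25 nM; detection used donor plus acceptor beads, 10 µg/mL apiece, read by AlphaScreen after 30 min at room temperature.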
AmpC no deterg: AmpC beta-lactamase inhibition without detergent; P00811; AmpC nitrocefin hydrolysis, absorbance 480 nm, 0.0001% Triton; Potency, µM (top dose mostly 57.1 µM), inactives show at the highest dose activity change, negative = inhibition, actives largely listed as inhibitors; 0.52% of 330,000 active;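 note: plate controls were no compound for no effect and no enzyme for full effect; nearly all actives have a fitted effect of over 20% in size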
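20 mM phosphate pH 7.0 + 0.01% (detergent screen) or 0.0001% Triton X-100; 5.3 nM AmpC reagent; cpd preinc 15 min RT; nitrocefin (800 uM stock) to start; A480 q20 s × 4 min; Activity was normalised to no-enzyme and no-compound control wells.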
Numbers without * were called inactive; ? = inconclusive; / = no result shown; [ ] = another dose, or the depositor's remark. Calls come from the whole dose curve; as a rule, active = well fitted curve in the direction sought with a large enough effect; inconclusive = small, poorly fitted or top-dose-only effect, or another doubt; inactive = no such curve, though single readings can be large; an effect the other way counts as inactive or inconclusive. Unless noted, % is set by controls: 0 for no effect and ±100 for the full control effect; potency is the fitted concentration of half-maximal effect.

SMILES	FBPA Giardia inh	AmpC detergent	AMA1 RON2 block	AmpC no deterg
Cn1c(=O)c(=O)n(C)c2cc(S(=O)(=O)CCC(=O)N3CCOCC3)ccc21	-4.8%	5.8%	3.6%	3.98µM*
Cc1cc(C)n2nc(CC(=O)NC3CCCCCCC3)nc2n1	6.7%	-9.6%	-4.1%	-7.9%
CCOc1cccc(CNc2ccc(O)cc2)c1OCc1ccc(Cl)cc1Cl	12.6µM*	-9.4%	-8.2%	-32.2%
COc1ccc(N2CSC3=C(C#N)C(c4ccc(OC)c(OC)c4)CC(=O)N3C2)c(OC)c1 (centres undefined)	1.41µM*	?	0.4%	-2.1%
COc1ccccc1-c1cnc(C(O)c2ccc(Cl)c(Cl)c2)[nH]1 (centres undefined)	/	/	7.7%	/
COc1ccccc1N1CCN(/N=C/c2cccc(Cl)c2)CC1	-4.3%	-4.9%	14.1µM*	-5.5%
COc1ccc(Nc2ncnc3nc[nH]c23)cc1OC	-12.1%	?	1.0%	12.6µM*
CCOc1ccc(CCNC(=O)c2ccc3c(c2)nc2n3CCOC2)cc1OCC	/	16.5%	/	/
C[C@@H]1CN([C@@H](C)CO)C(=O)CCCn2nncc2CO[C@H]1CN(C)Cc1ccc2c(c1)OCCO2	/	/	4.0%	/
Cc1ccn2c(C(=O)CSc3ccccc3Cl)c(C)nc2c1	-0.1%	1.9%	-1.2%	0.316µM*
Oc1ccc(Br)cc1CNc1cnc2ccccc2c1	-9.2%	-3.0%	8.8%	17.8µM*
N/C(Cc1ccc(Cl)cc1Cl)=N\OC(=O)c1cccs1	-1.5%	4.3%	-1.0%	0.316µM*
Cc1cccc(CSc2nc3ccncc3n2CC(=O)Nc2ccc(C)c(C)c2)c1	5.5%	-12.9%	/	3.16µM*
S=C1NC2=C(CCC/C2=C\c2ccccc2)C(c2ccccc2)N1 (centres undefined)	0.8%	-12.3%	-5.9%	11.2µM*
COc1ccc(C(=O)COC(=O)/C=C/c2ccccc2)cc1	5.7%	1.7%	10.9%	-9.3%
Cc1ccc(C)c(CSc2nc3ccncc3n2CC(=O)Nc2ccc(C)c(C)c2)c1	1.4%	?	/	?
O=C(Nc1ccc(Cl)cn1)c1cccc2c(Br)cccc12	2.2%	-8.7%	11.4%	20µM*
O=C1NC[C@H](CCCCN2C[C@H](Cc3ccc(O)cc3)N(CCc3ccccc3)C(=O)C2=O)N(CCc2ccc(O)cc2)C1=O	/	/	0.0%	/
CCOC(=O)C/C(C)=N/NC(=O)CN(c1ccc(Br)cc1)S(=O)(=O)c1ccccc1	3.6%	-0.7%	83.8%	22.4µM*
O=C1NC(=O)C(=Cc2cc3c(cc2[N+](=O)[O-])OCO3)C(=O)N1	-25.9%	50.1µM*	-11.3%	?
Fc1cccc(F)c1CN1CCN(c2ccc(Cl)cc2)CC1	0.1%	-8.6%	?	-9.7%
CC(C)Cn1c([N+](=O)[O-])nc2c1c(=O)[nH]c(=O)n2C	?	-1.3%	1.7%	1.6%
Cc1nnc(SCC2=C(C(=O)O)N3C(=O)C(NC(=O)COc4ccc(F)cc4)C3SC2)s1 (centres undefined)	/	-6.0%	7.4%	3.4%
CN(C)c1ccc(-n2cccc2)cc1	4.1%	-1.2%	20µM*	-4.5%
CN(C)C(=O)c1ccc(-c2nccc(N(C)Cc3ccco3)n2)cc1	-12.9%	/	/	/
SMILES	FBPA Giardia inh	AmpC detergent	AMA1 RON2 block	AmpC no deterg
O=C(/C=C/c1ccncc1)c1cc(Cl)ccc1O	-9.0%	1.5%	-4.7%	-1.6%
COCC(=O)n1nc(-c2ccccc2)nc1NCc1ccc(N(C)C)cc1	-1.0%	3.0%	22.4µM*	-6.1%
O=C(CSc1ccc2ccccc2c1Br)Nc1cccc(S(=O)(=O)NC2=NCCCCC2)c1	2.3%	-10.0%	-13.7%	7.08µM*
Cc1cc(C)cc(NC(=O)Nc2ccc(N3CCCCC3)cc2)c1	-2.3%	6.9%	-8.4%	15.8µM*
O=C1c2cccc(Cl)c2C(=O)c2c1cccc2N1CCCC1	/	/	6.31µM*	/
COc1ccc(NC(=O)C2CCN(c3cc(C)nc4c(-c5ccc(Cl)cc5)c(C)nn34)CC2)cc1	/	0.6%	/	/
O=C(Nc1cccc2cccnc12)c1ccccc1Br	/	/	8.9%	/
Cc1cc(C)cc(OCC(=O)Nc2ccc3c(c2)OCO3)c1	-8.2%	6.5%	10µM*	-13.6%
COC(=O)C1=C(C(=O)OC)[C@@H]2N(C)c3ccccc3[C@@]23C[C@@H](C(=O)OC)N(S(=O)(=O)c2c(C)noc2C)C3=N1	2.5%[12.9 µM]	/	/	/

Bioassay records deposited in PubChem by National Center for Advancing Translational Sciences (NCATS).
